Source: PubChem BioAssay (NCATS)
Results filed as inconclusive are left out. Entries that show only a call come without a potency. Calls of active or inactive are those of the source. Unless noted, calls follow the shape of the full dose curve.

How the values were obtained:
[1] = molecular target: Androgen receptor (Homo sapiens) (UniProt P10275); experiment: qHTS assay for small molecule antagonists of androgen receptor signaling (AID 588516; active = well fitted curve in the direction sought with a large enough effect in the signal ratio, with a control signal flat, not every such curve was filed as active; the % refers to the signal ratio)
Androgen receptor (Homo sapiens), sequence (P10275 whole entry, looked up): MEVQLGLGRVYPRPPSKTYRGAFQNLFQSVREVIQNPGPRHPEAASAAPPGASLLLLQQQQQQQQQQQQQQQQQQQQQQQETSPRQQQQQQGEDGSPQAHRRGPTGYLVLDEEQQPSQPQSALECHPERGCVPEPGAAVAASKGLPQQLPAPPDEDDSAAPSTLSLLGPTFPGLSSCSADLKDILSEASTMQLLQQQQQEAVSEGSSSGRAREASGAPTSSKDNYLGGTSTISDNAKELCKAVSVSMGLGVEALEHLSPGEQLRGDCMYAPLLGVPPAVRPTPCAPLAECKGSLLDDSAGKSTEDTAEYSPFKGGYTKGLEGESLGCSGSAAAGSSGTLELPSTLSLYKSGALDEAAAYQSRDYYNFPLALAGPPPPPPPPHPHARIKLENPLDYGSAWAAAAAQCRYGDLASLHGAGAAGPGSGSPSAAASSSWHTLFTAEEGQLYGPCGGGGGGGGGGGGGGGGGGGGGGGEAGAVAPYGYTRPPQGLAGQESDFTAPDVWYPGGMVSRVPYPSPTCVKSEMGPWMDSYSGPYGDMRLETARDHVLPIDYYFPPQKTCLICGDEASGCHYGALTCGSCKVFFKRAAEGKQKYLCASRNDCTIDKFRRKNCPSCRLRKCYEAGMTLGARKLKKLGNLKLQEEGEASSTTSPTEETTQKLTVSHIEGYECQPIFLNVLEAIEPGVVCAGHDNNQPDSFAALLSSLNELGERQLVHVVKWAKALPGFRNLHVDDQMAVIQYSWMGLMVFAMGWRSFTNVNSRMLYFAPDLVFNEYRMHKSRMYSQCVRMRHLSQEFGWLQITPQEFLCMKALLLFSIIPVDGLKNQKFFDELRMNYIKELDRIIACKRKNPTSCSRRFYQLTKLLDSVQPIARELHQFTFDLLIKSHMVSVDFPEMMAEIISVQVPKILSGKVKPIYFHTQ
Summary of the method: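 AR-UAS-bla GripTite HEK 293 cells (2000/well) treated with compound titrations plus 10 nM R1881 for 16 h at 37C. Beta-lactamase read by CCF4 FRET (460/530 nm); IC50 from Hill fits, normalized to R1881 and DMSO control wells.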

[2] = qHTS assay for small molecule antagonists of peroxisome proliferator-activated receptor delta signaling (AID 588535; active = well fitted inhibition curve with a large enough effect in the signal ratio, with a control signal flat, not every such curve was filed as active; the % refers to the signal ratio;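 as to max response: cells co-treated with a PPAR-delta agonist as stimulator during compound exposure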); settings: HEK293T PPARd-UAS-bla, beta-lactamase FRET ratio, 18 h; 460 nm channel
Summary of the method: (§1)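 Fluorescence from CCF4-loaded GeneBLAzer PPAR-delta-UAS-bla HEK293T cells (2 hrs RT loading) quantified reporter inhibition after an 18 hr, 37 C compound exposure across a titration.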

[3] = molecular target: Peroxisome proliferator-activated receptor delta (Homo sapiens) (UniProt Q03181); experiment: as above
Peroxisome proliferator-activated receptor delta (Homo sapiens), sequence (Q03181 whole entry, looked up): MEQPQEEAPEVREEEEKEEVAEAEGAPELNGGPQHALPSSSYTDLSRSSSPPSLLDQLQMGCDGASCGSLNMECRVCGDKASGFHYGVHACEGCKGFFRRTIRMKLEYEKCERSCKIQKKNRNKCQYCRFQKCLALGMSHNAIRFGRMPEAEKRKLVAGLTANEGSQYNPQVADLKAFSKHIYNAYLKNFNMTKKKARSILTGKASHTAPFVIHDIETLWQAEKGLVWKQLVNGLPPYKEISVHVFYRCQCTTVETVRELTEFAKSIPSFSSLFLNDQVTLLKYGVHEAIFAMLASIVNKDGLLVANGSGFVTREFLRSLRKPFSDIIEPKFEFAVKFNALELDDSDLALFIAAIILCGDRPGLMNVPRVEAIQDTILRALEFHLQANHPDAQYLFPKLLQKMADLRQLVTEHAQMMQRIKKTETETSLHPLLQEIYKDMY
Summary of the method: as §1

[4] = qHTS assay for small molecule agonists of the antioxidant response element (ARE) signaling pathway (AID 651741; active = well fitted activation curve with a large enough effect in the signal ratio; the % refers to the signal ratio; also: potency is read from the fitted curve at half-maximal effect)
Summary of the method: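 Stably integrated ARE-beta-lactamase reporter HepG2 cells; 16 h compound incubation, 37 C; LiveBLAzer FRET substrate 2 h at room temperature; fluorescence intensity.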

[5] = qHTS assay for small molecule activators of the p53 signaling pathway (AID 651743; active = well fitted activation curve with a large enough effect in the signal ratio, not every such curve was filed as active; the % refers to the signal ratio; also: series mostly up to about 92 µM); settings: HCT-116 p53RE-bla, beta-lactamase FRET ratio, 16 h; activation: stronger effect = higher value
Summary of the method: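 Following 16 hours of compound exposure at 37 C, HCT-116 cells bearing the p53RE-bla reporter were loaded with LiveBLAzer B/G FRET substrate for 2 hours at room temperature and fluorescence intensity was recorded.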

[6] = molecular target: Bile acid receptor (Homo sapiens) (UniProt Q96RI1); experiment: qHTS assay for small molecule antagonists of farnesoid X receptor signaling (AID 588526)
Bile acid receptor (Homo sapiens), sequence (Q96RI1 whole entry, looked up): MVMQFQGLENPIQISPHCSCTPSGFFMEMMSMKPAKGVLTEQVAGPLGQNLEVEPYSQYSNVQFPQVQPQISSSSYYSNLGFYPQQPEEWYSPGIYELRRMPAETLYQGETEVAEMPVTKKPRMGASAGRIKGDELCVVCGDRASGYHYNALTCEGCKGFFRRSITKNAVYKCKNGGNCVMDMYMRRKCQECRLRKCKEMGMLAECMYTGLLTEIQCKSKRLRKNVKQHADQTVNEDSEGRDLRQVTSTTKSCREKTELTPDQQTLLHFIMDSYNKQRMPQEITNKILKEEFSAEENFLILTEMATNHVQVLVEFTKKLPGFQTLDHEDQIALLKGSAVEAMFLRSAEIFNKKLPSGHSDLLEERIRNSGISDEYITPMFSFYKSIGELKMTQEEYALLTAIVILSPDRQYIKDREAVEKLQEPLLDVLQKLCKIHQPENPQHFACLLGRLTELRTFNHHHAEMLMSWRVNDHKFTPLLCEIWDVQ
Summary of the method: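 Antagonist mode: titrated compounds tested against chenodeoxycholic acid stimulation (normalized to 50 uM CDCA and DMSO) in GeneBLAzer HEK293T cells for 16 h. Beta-lactamase read by CCF4 fluorescence; IC50 from Hill fits.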

[7] = molecular target: Peroxisome proliferator-activated receptor gamma (Homo sapiens) (UniProt P37231); experiment: qHTS assay for small molecule antagonists of peroxisome proliferator-activated receptor gamma signaling (AID 588537; active = well fitted inhibition curve with a large enough effect in the signal ratio, with a control signal flat, not every such curve was filed as active; the % refers to the signal ratio;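 also: reporter cells co-stimulated with 50 nM rosiglitazone agonist during compound treatment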)
Peroxisome proliferator-activated receptor gamma (Homo sapiens), sequence (P37231 whole entry, looked up): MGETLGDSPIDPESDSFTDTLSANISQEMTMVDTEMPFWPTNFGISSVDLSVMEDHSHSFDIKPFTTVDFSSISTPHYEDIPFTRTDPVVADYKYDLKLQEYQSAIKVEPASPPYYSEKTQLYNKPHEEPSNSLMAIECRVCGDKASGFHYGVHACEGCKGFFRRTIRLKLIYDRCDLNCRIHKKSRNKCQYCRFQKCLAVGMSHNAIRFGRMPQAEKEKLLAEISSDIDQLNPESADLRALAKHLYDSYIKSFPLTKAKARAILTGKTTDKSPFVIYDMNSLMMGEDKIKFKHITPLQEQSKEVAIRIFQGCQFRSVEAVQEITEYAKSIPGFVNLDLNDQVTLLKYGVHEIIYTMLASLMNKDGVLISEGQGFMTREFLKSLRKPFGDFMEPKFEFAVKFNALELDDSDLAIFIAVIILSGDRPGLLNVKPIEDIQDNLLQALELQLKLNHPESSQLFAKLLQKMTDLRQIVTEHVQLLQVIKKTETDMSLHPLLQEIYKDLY
Summary of the method: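 Fluorescence at 460 and 530 nm (405 nm excitation) reported beta-lactamase cleavage of CCF4 after 2 h room-temperature loading. HEK293 reporter cells in 1% charcoal/dextran-treated FBS had received compound and rosiglitazone for 16 h.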

[8] = molecular target: Thyroid hormone receptor beta (Homo sapiens) (UniProt P10828); experiment: qHTS assay for small molecule antagonists of thyroid hormone receptor beta signaling (AID 588547; active = well fitted inhibition curve with a large enough effect in the signal ratio, with a control signal flat, not every such curve was filed as active; the % refers to the signal ratio;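 also: cells stimulated with 0.4 nM T3 agonist during compound exposure; series mostly up to about 77 µM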); settings: TR-UAS-bla HEK293, beta-lactamase ratio, antagonist mode, 18 h
Thyroid hormone receptor beta (Homo sapiens), sequence (P10828 whole entry, looked up): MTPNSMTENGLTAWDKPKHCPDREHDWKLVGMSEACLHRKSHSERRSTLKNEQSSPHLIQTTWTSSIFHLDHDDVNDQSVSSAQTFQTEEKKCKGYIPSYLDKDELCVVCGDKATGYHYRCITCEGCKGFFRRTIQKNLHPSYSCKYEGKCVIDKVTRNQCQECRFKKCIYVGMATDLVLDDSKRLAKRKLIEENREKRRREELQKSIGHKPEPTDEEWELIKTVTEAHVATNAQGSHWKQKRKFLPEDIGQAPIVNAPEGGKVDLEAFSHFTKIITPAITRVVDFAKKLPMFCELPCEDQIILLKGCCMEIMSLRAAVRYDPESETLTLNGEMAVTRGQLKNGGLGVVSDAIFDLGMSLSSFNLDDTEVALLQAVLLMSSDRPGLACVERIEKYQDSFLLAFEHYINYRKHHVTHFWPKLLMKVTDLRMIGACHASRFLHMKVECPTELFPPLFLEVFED
Summary of the method: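 TR-UAS-bla GripTite HEK293 cells in 2% charcoal/dextran FBS medium; compounds 0.59 nM to 92 uM with T3 at 0.4nM final, 18 h at 37 C. Beta-lactamase read by CCF4 fluorescence (460/530 nm); Hill fits gave IC50 and efficacy.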

[9] = molecular target: Androgen receptor (Homo sapiens) (UniProt P10275); experiment: qHTS assay for small molecule agonists of androgen receptor signaling (AID 588515; active = well fitted curve in the direction sought with a large enough effect in the signal ratio, with a control signal flat; the % refers to the signal ratio); settings: AR-UAS-bla HEK293, beta-lactamase ratio, agonist 16 h; activation: stronger effect = higher value
Summary of the method: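 Stimulation of an AR-responsive β-lactamase reporter in GripTite HEK293 cells was measured after 16 h compound exposure at 37 °C, via CCF4 fluorescence after 2 h RT. EC50 from Hill fits, normalized to R1881 at 30 nM.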

Compound	outcome [1]	max response [2] [%]	Potency [3]	Potency [4]	activation [5]	Potency [6]	Potency [7]	activity change % (negative = inhibition) [8]	activation [9]
CCCCC(CC)COC(=O)/C=C\C(=O)OCC(CC)CCCC (stereo not drawn)	inactive	14.1	inactive	30.6 µM (active)	-1.03% (inactive)				
C1=C/CC/C=C/CC/C=C/CC/1		18.8	inactive	inactive	-6.28% (inactive)	inactive	inactive	0.305% (inactive)	
COC(=O)CSc1cc(N=c2sc(=O)n3n2CCCC3)c(F)cc1Cl						inactive	inactive		-5.93% (inactive)
CCCCCCOCCOCCO		-32.9	inactive			inactive	inactive	-6.1% (inactive)	
C[Si]1(C)O[Si](C)(C)O[Si](C)(C)O1	inactive	-11.7	inactive	inactive		inactive	inactive	5.16% (inactive)	-4.74% (inactive)
CN(C)CCOCCN(C)C		2.82	inactive	inactive	-2.29% (inactive)	inactive		-4.05% (inactive)	
Brc1ccc(Br)c(Br)c1				inactive	-2.82% (inactive)		inactive	-13.9% (inactive)	
C[Si](C)(Cl)[Si](C)(C)Cl	inactive	-22.7	inactive	inactive	-0.0629% (inactive)		inactive	6.15% (inactive)	-5.2% (inactive)
O=C1NC(=O)C(Cc2ccc(OCCN3COc4ccccc4C3=O)cc2)S1 (stereo not drawn)				48.6 µM (active)	0.726% (inactive)	inactive			-3.44% (inactive)
CCCCC/C=C\C/C=C\CCCCCCCC(=O)OC		10.1	inactive		-2.82% (inactive)		inactive	-14.4% (inactive)	
CC(COCC(C)OC(=O)c1ccccc1)OC(=O)c1ccccc1 (stereo not drawn)		-1.92	inactive	inactive		inactive	inactive	-7.07% (inactive)	
CO[Si](CCCOCC1CO1)(OC)OC (stereo not drawn)		37.6	inactive	inactive	1.09% (inactive)	inactive	inactive	7.57% (inactive)	
